Reference: PubChem BioAssay (NCI)
The panel holds about 83,000 compounds, 20% with a hit somewhere; the sample as a whole holds those more often.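 Values shown are percent growth following 48 h exposure of cells in 96-well plates to a single concentration of compound; below 10 was considered active.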 Active and inactive are the calls of the source.

Each compound was assayed on BT-549 breast (assay: NCI-60 one-dose screen, 48 h (100 = growth as untreated, 0 = no growth, -100 = all killed)). Conditions: 10 µM unless noted.

SMILES | growth
Cc1csc(/N=C(N)/N=C(\N)c2cccc(Br)c2)n1 | 92.6% (inactive)
Clc1ccc2[nH]cc(-c3nn4cc(-c5ccncc5)nc4s3)c2c1 | -54.3% (active)
NS(=O)(=O)c1ccc(Nc2nc(Nc3ccccc3)nc(N3N=C(c4ccc(Cl)cc4)CC3c3ccc(Cl)cc3)n2)cc1 (configuration not stated) | 73.2% (inactive)
Cn1ncc2c(C(=O)c3ccc(F)cc3)nc(C(C)(C)C)nc21 | 98.4% (inactive)
Cc1ccc(Nc2nc(SC(C)C)nc(-c3ccccc3)c2C#N)cc1 | 79.6% (inactive)
O=C1CSC(c2cn(-c3ccccc3)nc2-c2ccc(Cl)cc2)N1c1ccccc1 (configuration not stated) | 109% (inactive)
O=C1Nc2ccc(F)cc2/C1=C\C(=O)c1ccc(NS(=O)(=O)c2ccccc2)cc1 | 111% (inactive)
CC(Nc1ncnc2ccc(-c3cnc4cnccn34)cc12)c1ccccc1 (configuration not stated) | 47.9% (inactive)
Cc1ccc2c(n1)C(=O)C(Cl)=C(Nc1ccc(C(=O)OC(C)(C)C)cc1)C2=O | 84% [9.25 µM] (inactive)
C/C(=N\NC(=O)/C=C/CC(=O)O)c1nnn(-c2ccc([N+](=O)[O-])cc2)c1C | 103% (inactive)
Cc1[nH]c(C(=O)Nc2ccccc2OCc2cccc(C(=O)NC3CCNC3)c2)c(Cl)c1Cl (configuration not stated) | 83.8% (inactive)
N#Cc1nc(-c2ccccc2)oc1N1CCC(C2(C(F)(F)F)N=N2)CC1 | 136% (inactive)
CNC(=O)c1cc(-n2ccc3cc(NC(=O)Nc4ccc(N5CCN(C)CC5)c(C(F)(F)F)c4)ccc32)ccn1 | 95.1% (inactive)
NS(=O)(=O)c1nnc(/N=C/c2c(O)[nH]c3ccccc23)s1 | 98.8% (inactive)
C#C[C@]1(O)CC[C@H]2[C@@H]3CC=C4c5sc(NCc6ccccc6)nc5CC[C@]4(C)[C@H]3CC[C@@]21C | 18.2% (inactive)
O=C(N/N=C\c1ccc([N+](=O)[O-])cc1)c1ccc2nc(-c3ccc(Br)cc3)[nH]c2c1 | 6.72% (active)
OCC(Nc1ncnc2ccc(-c3cnc4cnccn34)cc12)c1ccccc1 (configuration not stated) | 76.2% (inactive)
CN(C)CCNc1ccc2ncc(C#Cc3cncc(C(=O)Nc4ccc(CN5CCN(C)CC5)c(C(F)(F)F)c4)c3)n2n1 | -8.5% (active)
CN1CCN(c2ccc(Nc3nc(NCCNC(=O)c4ccccc4)c4sccc4n3)cc2)CC1 | 58.8% (inactive)
Cc1ccc(S(=O)(=O)NCCCNc2nc(Nc3ccc(N4CCN(C)CC4)cc3)nc3ccsc23)cc1 | -1% (active)
CCOC(=O)c1cccnc1Nc1ccc(NC(=O)Nc2ccc(Cl)c(C(F)(F)F)c2)cc1 | 60.9% (inactive)
CC(Nc1ncnc2ccc(-c3cnc(N)nc3)cc12)c1ccccc1 (configuration not stated) | 19.9% (inactive)
